Shown are actives, neighbours in structure and some others; about 1.2% of the full set was active somewhere.
E coli Lon inh: E. coli protease La inhibition. P0A9M0. purified E. coli Lon protease, fluorescence polarization. inhibition, % at 7.94 µM. hit rate 0.42% among 360,000; in the data active = inhibition above about 13%, passing the limit was not always enough
Target sequence (P0A9M0 whole entry, looked up): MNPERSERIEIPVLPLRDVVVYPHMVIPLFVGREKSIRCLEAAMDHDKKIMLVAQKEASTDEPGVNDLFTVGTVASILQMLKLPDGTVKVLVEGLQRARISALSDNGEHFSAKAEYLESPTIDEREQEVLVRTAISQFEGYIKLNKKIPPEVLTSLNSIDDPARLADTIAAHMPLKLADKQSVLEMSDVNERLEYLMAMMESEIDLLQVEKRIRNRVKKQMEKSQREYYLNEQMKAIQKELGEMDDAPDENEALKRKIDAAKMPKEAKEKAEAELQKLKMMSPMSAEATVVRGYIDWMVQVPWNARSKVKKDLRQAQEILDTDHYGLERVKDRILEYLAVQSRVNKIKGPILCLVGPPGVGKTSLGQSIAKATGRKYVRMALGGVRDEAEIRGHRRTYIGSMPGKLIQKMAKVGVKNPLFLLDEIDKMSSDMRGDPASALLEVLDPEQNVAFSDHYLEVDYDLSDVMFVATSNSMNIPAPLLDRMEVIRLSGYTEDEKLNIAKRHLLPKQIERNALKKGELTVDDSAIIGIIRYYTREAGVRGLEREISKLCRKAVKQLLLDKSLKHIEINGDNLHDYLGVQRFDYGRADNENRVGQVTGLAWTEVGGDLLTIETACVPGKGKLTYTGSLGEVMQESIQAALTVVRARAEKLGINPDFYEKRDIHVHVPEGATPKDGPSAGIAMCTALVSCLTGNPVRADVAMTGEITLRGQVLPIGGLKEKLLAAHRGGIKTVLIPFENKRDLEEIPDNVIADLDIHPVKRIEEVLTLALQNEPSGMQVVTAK
BCLXL inh: Bcl-xL (human) inhibition | Q07817 | hit rate 0.7% among 320,000 | inhibition, % at 10.9 µM | GST-Bcl-xL / FITC-Bim BH3 peptide fluorescence polarization;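 active = inhibition above the mean of all tested compounds plus 3 SD, cutoff set per campaign, cut at about 30% in these data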;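 note: inhibitors lower millipolarization by displacing the labeled peptide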
RTF Ca sens inh: cardiac RTF calcium desensitization | AID 493244 | hit rate 0.12% among 340,000 | IANBD-labeled cardiac RTF, Ca2+ fluorescence | P19429+P45379 | inhibition, % at 7.15 µM;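 active = inhibition above the mean inhibition of all tested compounds plus 3 SD, cut at about 17% in these data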;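 note: assay run at fixed EC70 calcium of 1.6 mM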
GLD-1 RNA inh: GLD-1-TGE RNA interaction inhibition (C. elegans) | Q17339 | purified GLD-1 + fluorescein TGE RNA, fluorescence polarization | inhibition, % at 5.96 µM | AID 2280 | hit rate 0.44% among 320,000;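 active = percent inhibition above a per-plate cutoff, the plate mean of test compounds plus 3 SD, cut at about 30% in these data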
RTF Ca sens act: increases calcium sensitivity of human cardiac regulated thin filaments; IANBD-labeled TnC RTF fluorescence at EC20 calcium; 0% EC20 calcium, 100% full calcium; hit rate 0.24% among 340,000; activation, % at 7.2 µM; P19429+P45379;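 active = activation above the mean over all tested compounds plus 3 SD, cut at about 30% in these data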;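 note: rise in fluorescence read as greater calcium sensitivity of cardiac thin filaments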
Hits are given with their value.

Screening CCOC(=O)C1=C(C)OC(N)=C(C#N)C1c1cc2c(cc1Br)OCO2 (stereo not given) returned E coli Lon inh inactive, BCLXL inh inactive, RTF Ca sens inh inactive, GLD-1 RNA inh inactive and RTF Ca sens act inactive.
CN(C)CCCN1C(=O)c2cccc3cccc(c23)C1=O was read as E coli Lon inh inactive, BCLXL inh inactive, RTF Ca sens inh inactive, GLD-1 RNA inh inactive and RTF Ca sens act inactive.
`CCN1C(=O)/C(=C/C=C2\N(CC)c3cc(S(=O)(=O)N(C)C)ccc3N2c2ccccc2)SC1=S` gave E coli Lon inh inactive, BCLXL inh inactive, RTF Ca sens inh inactive, GLD-1 RNA inh inactive and RTF Ca sens act 166.
For CC1(C)CC(=O)C2=C(C1)N(c1cccc(O)c1)C1=C(C2)C(=O)CC(C)(C)C1 the results were E coli Lon inh inactive, BCLXL inh 81, RTF Ca sens inh inactive, GLD-1 RNA inh 40 and RTF Ca sens act inactive.
Screening CCC(CC)c1nn2c(N)c(/C=C3\C=Nc4ccccc43)c(=O)nc2s1 returned E coli Lon inh inactive, BCLXL inh inactive, RTF Ca sens inh inactive, GLD-1 RNA inh inactive and RTF Ca sens act inactive.
Screening CCOc1ccc(Br)cc1C1=CC(=O)C[C@H](c2ccc(OC)cc2)C1 returned E coli Lon inh inactive, BCLXL inh inactive, RTF Ca sens inh inactive, GLD-1 RNA inh inactive and RTF Ca sens act inactive.
For COc1cccc2c1C(=N)c1c(O)c3c(c(O)c1C2=O)CC(O)(C(C)=O)CC3OC1CC(N)C(O)C(C)O1 (stereo not given) the results were E coli Lon inh inactive, RTF Ca sens inh inactive and RTF Ca sens act inactive.
For Cc1c(CN2CCCC(C)C2)c(O)n(CCO)c(=O)c1C#N (stereo not given) the results were E coli Lon inh inactive, BCLXL inh inactive, RTF Ca sens inh inactive, GLD-1 RNA inh inactive and RTF Ca sens act 35.
For NC(=S)N/N=C/c1cccc(O)c1O the results were E coli Lon inh inactive, BCLXL inh inactive, RTF Ca sens inh inactive, GLD-1 RNA inh inactive and RTF Ca sens act inactive.
`CCN(CC)CCCn1c2c(c(SCC(=O)Nc3nccs3)nc1=O)CCC2` gave E coli Lon inh inactive, BCLXL inh inactive, RTF Ca sens inh inactive, GLD-1 RNA inh inactive and RTF Ca sens act inactive.
For Cc1ccc(C(=O)COC(=O)c2c(C)cc(=O)oc2C)cc1[N+](=O)[O-] the results were E coli Lon inh inactive, BCLXL inh inactive, RTF Ca sens inh inactive, GLD-1 RNA inh inactive and RTF Ca sens act inactive.
For O=C1c2cccc3cccc(c23)C(=O)N1Cc1cccnc1 the results were E coli Lon inh inactive, BCLXL inh inactive, RTF Ca sens inh inactive, GLD-1 RNA inh inactive and RTF Ca sens act inactive.
CCN(CC)c1ccc(/C=C(/C#N)C(=O)NCc2ccccc2)o1 was read as E coli Lon inh inactive, BCLXL inh inactive, RTF Ca sens inh inactive, GLD-1 RNA inh inactive and RTF Ca sens act 110.6.
Screening CN1CCc2c(sc(/N=C/c3cccs3)c2C(N)=O)C1 returned E coli Lon inh inactive, BCLXL inh inactive, RTF Ca sens inh inactive, GLD-1 RNA inh inactive and RTF Ca sens act 31.
For N#C/C(=C\c1cccs1)C(=O)Nc1ccccn1 the results were E coli Lon inh inactive, BCLXL inh 55.3, RTF Ca sens inh inactive, GLD-1 RNA inh inactive and RTF Ca sens act inactive.
COc1ccc(CN2C(=O)C(CC(=O)NCCN3CCOCC3)CC(C(=O)N(C)C)=C2C)cc1 (stereo not given) was read as E coli Lon inh inactive.
For COc1cccc(C(=O)N/N=C/c2ccc(OC3CSC3)cc2)c1 the results were E coli Lon inh inactive, BCLXL inh inactive, RTF Ca sens inh inactive, GLD-1 RNA inh inactive and RTF Ca sens act inactive.
For O=C(O)CCCNc1cc(N2CCC3(CC2)OCCO3)c2noc3c2c1C(=O)c1ccccc1-3 the results were BCLXL inh 71 and GLD-1 RNA inh inactive.
Screening CN1CCc2c(sc3c2C(=O)NC(c2cccs2)N3)C1 (stereo not given) returned E coli Lon inh inactive, BCLXL inh 32, RTF Ca sens inh inactive, GLD-1 RNA inh inactive and RTF Ca sens act inactive.
Screening Cc1ccnc(Nc2nc(-c3ccc(F)cc3)cs2)c1 returned E coli Lon inh inactive, BCLXL inh inactive, RTF Ca sens inh inactive, GLD-1 RNA inh inactive and RTF Ca sens act inactive.
CCC(C)C(NC(=O)c1ccccc1NC(=O)c1ccco1)C(=O)NC1CCCCC1 (stereo not given) was read as E coli Lon inh inactive, BCLXL inh inactive, RTF Ca sens inh inactive, GLD-1 RNA inh inactive and RTF Ca sens act inactive.
`COc1ccc(C(C(=O)NC(C)(C)C)N(Cc2ccco2)C(=O)CCC(=O)Nc2cc(C)on2)cc1` (stereo not given) gave E coli Lon inh inactive, BCLXL inh inactive, RTF Ca sens inh inactive, GLD-1 RNA inh inactive and RTF Ca sens act inactive.
O=C(NCc1ccco1)C(Cc1ccccc1)NS(=O)(=O)c1cccc2nsnc12 (stereo not given) was read as E coli Lon inh inactive, BCLXL inh inactive, RTF Ca sens inh inactive, GLD-1 RNA inh inactive and RTF Ca sens act inactive.
Screening Fc1ccc(C2=CC(c3ccc(Br)o3)n3ncnc3N2)cc1 (stereo not given) returned E coli Lon inh 136.7, BCLXL inh 179.9, RTF Ca sens inh inactive, GLD-1 RNA inh 163.4 and RTF Ca sens act 172.0.
For CCCOC(=O)/C(=C\C=C\c1ccco1)NC(=O)c1ccccc1 the results were E coli Lon inh inactive, BCLXL inh inactive, RTF Ca sens inh inactive, GLD-1 RNA inh inactive and RTF Ca sens act inactive.
`COc1ccc(-n2c(Cc3cc(=O)[nH]c(=O)[nH]3)nnc2SCC(=O)NC2CCCC2)cc1` gave E coli Lon inh inactive, BCLXL inh inactive, RTF Ca sens inh inactive, GLD-1 RNA inh inactive and RTF Ca sens act inactive.
COc1cccc(N=Cc2ccc(O)cc2O)c1 was read as E coli Lon inh inactive, BCLXL inh 43, RTF Ca sens inh inactive, GLD-1 RNA inh inactive and RTF Ca sens act inactive.
Screening COc1cc(NC(=O)c2cccs2)ccc1NC(=O)c1cc2ccccc2o1 returned E coli Lon inh inactive, BCLXL inh inactive, RTF Ca sens inh inactive, GLD-1 RNA inh inactive and RTF Ca sens act inactive.
Screening Nc1ccc(O)c(-c2nc3ccccc3s2)c1 returned E coli Lon inh inactive, BCLXL inh 51, RTF Ca sens inh inactive, GLD-1 RNA inh inactive and RTF Ca sens act inactive.
Cc1cccc(N(CC(=O)NCCSc2nc3ccccc3s2)S(=O)(=O)c2ccccc2)c1 was read as BCLXL inh inactive and GLD-1 RNA inh inactive.
N#C/C(=C/c1ccc(-c2ccccc2)o1)c1nc(-c2cccs2)cs1 was read as E coli Lon inh inactive, BCLXL inh inactive, RTF Ca sens inh inactive, GLD-1 RNA inh inactive and RTF Ca sens act 93.
Screening CCOc1ccccc1Oc1c(C)oc2c(CN3CCN(CCO)CC3)c(O)ccc2c1=O returned E coli Lon inh inactive, BCLXL inh inactive, RTF Ca sens inh inactive, GLD-1 RNA inh inactive and RTF Ca sens act inactive.
CN1CCc2nc(SCC(=O)Nc3cccc(F)c3)c(C#N)c(-c3cccs3)c2C1 was read as E coli Lon inh inactive, BCLXL inh 39.4, RTF Ca sens inh inactive, GLD-1 RNA inh inactive and RTF Ca sens act inactive.
Screening COc1ccc2c3c([nH]c2c1)C1CC2C(CC(O)C(OC)C2C(=O)O)CN1CC3 (stereo not given) returned E coli Lon inh inactive, BCLXL inh 40.0, RTF Ca sens inh inactive, GLD-1 RNA inh inactive and RTF Ca sens act inactive.

Bioassay records from PubChem BioAssay.
